# From PubChem BioAssay (NCI)
# About 83,000 compounds went through this panel and 20% of them were active in at least one assay; those are over-represented in the sample as a whole.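 Plates (96-well) were seeded with cells, treated with compound at one concentration, and incubated for 48 hours before percent growth was determined.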 Activity calls are given as the source filed them.
# System: NCI-H460 lung
# Assay: NCI-60 one-dose screen, 48 h (100 = growth as untreated, 0 = no growth, -100 = all killed)
# Details: 10 µM unless noted
# Method: Growth inhibition of the NCI-H460 human Non-Small Cell Lung tumor cell line is measured as a screen for anti-cancer activity. Cells are grown in 96 well plates and exposed to the test compound for 48 hours. Compounds are tested at a single concentration, which is 10^-5 M for most compounds. The reported endpoint is percent growth (GI% or GIPRCNT), where numbers from 0 - 100% represent growth inhibition, and numbers from -100% - 0 represent cell death. For example, a value of 40 represents 60% growth inhibition. A value of 0 means no net growth occurred over the course of the experiment. A value of -40 indicates 40% of cells at the beginning of the experiment died by the end of the experiment. A value of -100 means all cells are dead at the end of the experiment.
# NCI-60 Human Tumor Cell Lines Screen was performed using the standard one-dose NCI protocol, which is described in more detail at https://dtp.cancer.gov/discovery_development/nci-60/default.htm.
# Compounds with GIPRCNT values below 10 were considered active. Activity score was based on GIPRCNT using the following formula: […]
# Score is 0 for GIPRCNT values of 100 or above, 50 for GIPRCNT values of 0, and 100 for GIPRCNT values of -100.
row,SMILES,growth
1,O=C1COCCN1c1ccc(NCc2cn(C(=O)c3ccc(Cl)cc3)c3ccccc23)cc1,14.9% (inactive)
2,O=C(N/N=C/[C@@H](O)[C@H](O)[C@H](O)CO)c1ccc(NC(=O)c2cccnc2)cc1,108% (inactive)
3,Cc1cccc2c3c(sc12)C(c1ccc(Cl)cc1)C(C#N)=C(/N=C/c1ccc(Cl)cc1)O3 (stereo not given),6.47% (active)
4,O=C(Nc1ccc(I)cc1F)c1cc(I)ccc1O,2.89% (active)
5,COc1ccc(-c2nc(NCCO)[nH]c(=O)c2C#N)cc1,112% (inactive)
6,O=c1ccc(N=Nc2ccccc2)ccc1Cl,98% (inactive)
7,COc1ccc(CN2c3ccccc3Sc3ccccc32)c(F)c1,11% (inactive)
8,O=c1c2cc(F)ccc2sc2c(NCCCNCCO)nc3ccc(F)cc3c12,-32.8% (active)
9,NS(=O)(=O)c1ccc(-n2nc(C(=O)N/N=C\c3ccc(F)cc3)cc2-c2ccc(Br)cc2)cc1,84.1% (inactive)
10,COc1ccc(OC)c(/C=C/c2nnc(Nc3ccccc3)o2)c1,97.2% (inactive)
11,COc1ccc2c(c1)c(-c1ccc(-c3cn(C)c4ccc(OC)cc34)o1)cn2C,56.8% (inactive)
12,COc1cc(/C=C/C(=O)/C=C/c2cc(OC)c3c(c2OC)OCO3)c(OC)c2c1OCO2,23.5% (inactive)
13,C#C[C@]1(O)CC[C@H]2[C@@H]3CC=C4c5sc(Nc6cc(F)ccc6F)nc5CC[C@]4(C)[C@H]3CC[C@@]21C,-54.4% (active)
14,CC(=O)CC(c1cccs1)c1c(-c2ccccc2)[nH]c2ccccc12 (stereo not given),98.4% (inactive)
15,C=C(C)[C@@H]1CC[C@]2(N=C=O)CC[C@]3(C)[C@H](CC[C@@H]4[C@@]5(C)Cc6c([nH]c7ccccc67)C(C)(C)[C@@H]5CC[C@]43C)[C@@H]12,39.5% (inactive)
16,Cc1cc(N2CCCC2)nc(N(CCCNc2ccnc3cc(Cl)ccc23)Cc2ccccn2)n1,35.6% (inactive)
17,CC/C=C\C[C@@H]1C/C=C2/C(=O)C=C[C@H]2C/C=C\CCCC(=O)O1,-48.6% (active)
18,COc1cccc(-c2nc(-c3ccc(NS(=O)(=O)c4ccccc4)cc3)[nH]c2-c2ccnc(Br)c2)c1,16.7% (inactive)
19,Cc1nc(NC(=O)COc2ccc(/C=C3\Cc4ccc(Cl)cc4C3=O)cc2)sc1C,101% (inactive)
20,CCOC(=O)c1sc2ncc(-c3ccc(C)cc3)n2c1C,101% (inactive)

row,SMILES,growth
1,COc1cccc(Oc2ccccc2NC(=O)CNC(=O)c2cccc3ccccc23)c1,6.08% [5 µM] (active)
2,C[N+]1=C(/C=C/c2ccc(O)c3ncccc23)C(C)(C)c2ccccc21,32.8% (inactive)
3,Cc1ccc(C2CC(c3ccc(Nc4ccnc5cc(Cl)ccc45)cc3)=NN2C=O)cc1 (stereo not given),69.8% (inactive)
4,COc1cccc2c(=O)c3c(sc12)c(NCCCN)nc1ccccc13,-30.1% (active)
5,CN(C(=O)NCc1cccc(F)c1Cl)[C@H](COC(=O)Nc1cc2ccccc2cn1)CC(O)CO (stereo not given in full),100% (inactive)
6,CCOc1ccc2nc(SCc3nc4n(n3)S(=O)(=O)c3ccccc3N4C)sc2c1,38.2% (inactive)
7,Fc1cc2c(cc1Cl)N(c1ncnc3ccc(-c4cnc5cnccn45)cc13)CC2,98.9% (inactive)
8,O=C(CS(=O)c1oc(-c2cccs2)nc1S(=O)(=O)c1ccc(Br)cc1)c1ccccc1 (stereo not given),93.6% (inactive)
9,CCc1cccc2c3c(sc12)C(c1ccc(Cl)cc1)C(C#N)=C(N)O3 (stereo not given),10.2% (inactive)
10,O=C1NC(=O)C(c2ccccc2)(c2ccccc2)N1Cc1cn(-c2c3ccccc3nc3ccccc23)nn1,74.1% (inactive)
11,CC(=O)CC[C@H]1C(=O)N[C@@H](C(C)C)C(=O)N[C@@H](Cc2cc(O)cc(F)c2)C(=O)N2CCC[C@H](N2)C(=O)O[C@H](/C(C)=C/C=C/C(=O)OC(C)(C)C)C/C=C/C=C/[C@H](O)[C@H](C)[C@H]1O,13.3% (inactive)
12,O=C(CCN1C(=O)/C(=C/c2ccc(O)cc2)SC1=S)Nc1ccc(Cl)cc1,102% (inactive)
13,CCOC(=O)c1cn2ncnc(Oc3ccc(NC(=O)NCCN(C)C)c(Cl)c3)c2c1C,103% (inactive)
14,Oc1c(I)cc(I)cc1CNCCCN(Cc1ccccn1)Cc1ccccn1,-57.2% (active)
15,COc1nc2ccccc2cc1-c1nc2c(cnn2-c2ccc(Br)cc2)c(=O)[nH]1,13.6% (inactive)
16,CNCCCNc1nc2ccccc2c2c(=O)c3cc(F)ccc3sc12,-52.9% (active)
17,c1ccc(OCc2nnc(-c3ccc(Oc4ccccc4)cc3)o2)cc1,104% (inactive)
18,CC(=O)OC[C@H]1OC(Sc2sc(C(=O)c3ccc(Br)cc3)c(N)c2-c2nc3ccccc3s2)[C@H](OC(C)=O)[C@@H](OC(C)=O)[C@H]1OC(C)=O (stereo not given in full),107% (inactive)
19,COc1ccc(-c2cc3c4c(nc5ccccc5c4c2)CC(c2cc(OC)c(OC)c(OC)c2)O3)cc1 (stereo not given),12.8% (inactive)
20,CCCCCCCCCCCCCCCCCCOc1ccc(CC(=O)OCC[N+]2(C)CCCCC2)cc1,101% (inactive)
